From the supplement of paper PMC6555819

Assays:
Assay in all cases: PBM binding z-score (relative to random genomic background probes); higher = stronger binding; sequences stand for … in GC…GCGATTGACAGCGTAGAATGAAGG
[1] = test system: RARb homodimer (NR concentration 270 nM)
Procedure, shortened: (§1)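 Probes were double-stranded and carried 34-nt variable regions with direct-repeat seeds, single-nucleotide variants, half-site ablations and random human genomic background sequences, printed on custom Agilent 4×180K protein-binding microarrays. Arrays were incubated 1 h with ligand-free nuclear receptor dimers in PBS pH 7.4, 2% milk, 0.02% Triton X-100, 1 mM DTT, 0.2 mg/mL BSA and 0.4 mg/ml salmon testes DNA. Antibodies against each partner (one per run) detected binding, and scanned fluorescence was regression-normalized. Binding z-scores use the random background probes as reference.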

[2] = test system: RARg:RXRa (NR concentration 270 nM, RXRa partner concentration 90 nM)
Procedure, shortened: as §1

[3] = test system: RARg homodimer (NR concentration 270 nM)
Procedure, shortened: as §1

[4] = test system: RXRa DBDmut IVT, anti-RXR (DBD mutation: RXRa K156A/R161A, NR concentration 90 nM)
Procedure, shortened: as §1

[5] = test system: RXRa homodimer (NR concentration 180 nM)
Procedure, shortened: as §1

[6] = test system: THRa:RXRa (NR concentration 90 nM, RXRa partner concentration 90 nM)
Procedure, shortened: as §1

[7] = test system: THRa homodimer (NR concentration 90 nM)
Procedure, shortened: as §1

[8] = test system: VDR:RXRa (NR concentration 270 nM, RXRa partner concentration 90 nM)
Procedure, shortened: as §1

[9] = test system: VDR homodimer (NR concentration 270 nM)
Procedure, shortened: as §1

| Sequence | PBM binding z-score [1] | PBM binding z-score [2] | PBM binding z-score [3] | PBM binding z-score [4] | PBM binding z-score [5] | PBM binding z-score [6] | PBM binding z-score [7] | PBM binding z-score [8] | PBM binding z-score [9] |
| --- | --- | --- | --- | --- | --- | --- | --- | --- | --- |
| CCGACTGGGGCAGAAAGGTTCCCATACCATCCGG | 0.053 | -0.0575 | 0.0675 | -1.16 | -0.265 | -0.504 | -0.737 | -0.573 | -0.826 |
| TCTGCTAGGTCAACGATGGTCAGCTATTCTGCTA | 3.16 | 3.99 | 4.93 | 0.833 | 2.46 | 3.03 | 0.599 | 1.71 | -0.371 |
| CCTTACGGGTGAAGGTTATAGCACGGGTGGTACG | 0.868 | 0.873 | 0.868 | -1.61 | 1.23 | 0.509 | 0.0246 | 0.0707 | -0.283 |
| GATACAGAGTCAAGGCCAGAGTACGCGTATTGAT | 0.0594 | 0.0796 | 0.345 | -0.102 | 0.116 | 0.0889 | -0.438 | -0.36 | -0.0653 |
| CGTCCAAGGTCAATGCTAGGTTAGTGAAAGCATT | 2.54 | 6.12 | 6.16 | 3.86 | 4.75 | 3.91 | 2.27 | 4.02 | 2.58 |
| CATTACGGGTCACTGACAGGTTATAGCATTTGGA | 3.58 | 5.97 | 4.78 | 2.24 | 5.7 | 3.2 | 0.716 | 4 | 1.4 |
| AGAACGAGGGCAATGAGTTGATAGCTCGGGTGGC | 0.713 | 0.827 | 1.26 | 1.77 | 0.484 | 0.779 | -0.312 | 4.8 | 2.69 |
| CCTTACGCGTCACTCCAGGTTATAGCATCGGAGT | 0.704 | 0.409 | 0.416 | 0.6 | 0.294 | 2.62 | 1.07 | 0.361 | 0.782 |
| CCTGCTAGGTCAATGGTCAGCTAGAGCAGCTCGC | 2.68 | 3.14 | 3.81 | 1.45 | 2.19 | 2.33 | 0.515 | 0.675 | -0.262 |
| TCATATAGGCAAATGCTAGGTGAAAGTCCGATCT | 0.285 | 0.0737 | 0.0347 | 1.15 | 0.445 | 0.84 | 0.227 | 0.571 | -0.285 |
| TCATATAGGTAAAGGTGAAAGACGAACGATATGA | 0.974 | 1.51 | 1.34 | 0.604 | 1.85 | 1.04 | -0.601 | 0.914 | -0.0355 |
| ATATGTAGGTTATCGGGTCATTCACTTTGCGCAT | 3.14 | 3.43 | 2.55 | 1.88 | 3.56 | 3.39 | 2.94 | 3.73 | 3.12 |
| TCACATAGGTAATACAGGTGAAAGTCGGCATCTA | 0.573 | 0.559 | 0.535 | 1.35 | 1.14 | 0.928 | -0.0751 | 1.09 | -0.296 |
| GGAACGAGGGCATAGTTGATAGCATCTGTCGACG | 0.536 | 0.949 | 1.22 | 2.25 | 1.02 | 0.72 | -0.185 | 0.655 | 1.18 |
| TAGCCTAGGTCATTGAGGGGCCAGTATAGAAAGC | 2.97 | 5.82 | 4.34 | 1.59 | 2.82 | 3.05 | 0.714 | 3.07 | 1.16 |
| ATCTCTAGGTTAGACTCAGTTCAGTGAAGAACGC | 1.37 | 1.4 | 1.14 | 1 | 0.687 | 1.52 | 1.21 | 1.7 | 2.48 |
| TCTGGTTGGTCACGGAGGTCACACACGACGGGTA | 4.58 | 4.91 | 5.28 | 0.702 | 4.97 | 3.58 | 2.93 | 5.92 | 3.66 |
| GGAACGAGGGCATTCGAGTAGATAGCATGGCGAT | 0.0849 | 0.96 | 1.23 | 3.24 | 0.859 | 1.41 | -0.662 | 0.958 | 1.51 |
| CGAACTAGGTCAGAACAGGCCAGTGAAGGATGAT | 2.09 | 2.58 | 2.86 | 0.213 | 1.28 | 2.53 | -0.201 | 0.281 | -0.281 |
| CCTTACGGGTCACGACGTTATAGCACGACGAGCG | 3.34 | 5.56 | 5.15 | 0.951 | 6.26 | 2.99 | 0.181 | 3.73 | 0.722 |
| ACTATTAGTTGACTTAGGGCAAACGATACGACGC | 0.722 | 0.773 | 1.08 | 0.703 | 0.56 | 1.24 | 0.149 | 0.55 | -0.123 |
| CCTCGGAGGACAAGAGGAGGTCAGAGCTGCCAGA | 2.96 | 2.87 | 2.83 | 0.0626 | 1.58 | 2.55 | 0.679 | 1.48 | 0.697 |
| AGTCAAAGTTCACTAGGTAACGAAAGATTCAGCT | 3.45 | 4.86 | 5.55 | 3.95 | 3.92 | 1.85 | 0.1 | 3.25 | 3.69 |
| AGTCAAAGTTCACTAGGTATCGTAAGATTCAGCT | 3.71 | 4.66 | 5.74 | 4.28 | 3.72 | 1.51 | -0.258 | 3.89 | 4.12 |
| CCTACTGGGCCAAGGTCATTAATCAGTCAAAGCA | 3.03 | 3.21 | 2.99 | 1.47 | 2.71 | 3.1 | 2.03 | 2.84 | 3.22 |
| CTCGAAAGGTCGCGCTCAGGTGAGTATACCAAAC | 3.47 | 5.54 | 4.9 | 2.28 | 5.79 | 4.23 | 1.01 | 3.55 | 1.35 |
